Results as given in PubChem BioAssay (Tox21).
Inconclusive results are not listed. Active and inactive are the calls of the source. Unless noted, the call rests on the fitted dose curve; in most records, active means well fitted curve in the direction sought with a large enough effect in the repeat runs; inconclusive means weak or mixed curves; inactive means no such curve, though single readings can be large; an effect the other way counts as inactive or inconclusive.

Legend:
[1] = qHTS assay to identify small molecule antagonists of the peroxisome proliferator-activated receptor delta (PPARd) signaling pathway - cell viability counter screen (AID 743213); further: nearly all actives have a fitted effect of over 50% in size
Outline: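 Agonist-stimulated (L165041, 300 nM final) HEK293H PPARd UAS-bla cells are exposed to compounds for 17 h at 37 C, and ATP-based luminescence (CellTiter-Glo) from the same wells reports cytotoxicity.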

[2] = qHTS assay to identify small molecule antagonists of the farnesoid-X-receptor (FXR) signaling pathway - cell viability counter screen (AID 743221; active means well fitted cell-killing curve with a large enough effect in the repeat runs, not every such curve was filed as active; further: nearly all actives have a fitted effect of over 50% in size)
Outline: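 FXR-UAS-bla HEK 293T cells were treated with test compounds plus chenodeoxycholic acid (50 uM final) for 16 h at 37 C. Cell viability in the same wells was then read as CellTiter-Glo luminescence after 30 min at room temperature.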

[3] = biological target: Vitamin D3 receptor (Homo sapiens) (UniProt P11473); assay: qHTS assay to identify small molecule agonists of the vitamin D receptor (VDR) signaling pathway (AID 743222; calls by dose curve)
Chain of Vitamin D3 receptor (Homo sapiens) (P11473 whole entry, looked up): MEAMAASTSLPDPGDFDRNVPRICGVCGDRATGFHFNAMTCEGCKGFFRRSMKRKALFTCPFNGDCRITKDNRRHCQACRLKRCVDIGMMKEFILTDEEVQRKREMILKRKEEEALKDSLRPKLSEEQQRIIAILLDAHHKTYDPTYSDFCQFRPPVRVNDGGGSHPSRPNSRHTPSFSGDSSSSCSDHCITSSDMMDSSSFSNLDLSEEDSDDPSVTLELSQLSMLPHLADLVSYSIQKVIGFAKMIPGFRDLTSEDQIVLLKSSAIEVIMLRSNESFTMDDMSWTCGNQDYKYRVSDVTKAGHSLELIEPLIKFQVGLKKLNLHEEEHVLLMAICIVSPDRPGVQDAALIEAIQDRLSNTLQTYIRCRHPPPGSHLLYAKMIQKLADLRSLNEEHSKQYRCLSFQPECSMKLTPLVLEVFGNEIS
Outline: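 VDR-bla cells were seeded, left 4 h, treated with compounds in DMSO for 16 h, incubated 2 h at RT with B/G FRET substrate, and read for fluorescence.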

[4] = biological target: Vitamin D3 receptor (Homo sapiens) (UniProt P11473); assay: qHTS assay to identify small molecule antagonists of the vitamin D receptor (VDR) signaling pathway (AID 743223; active means well fitted inhibition curve with a large enough effect in the signal ratio in the repeat runs, not every such curve was filed as active; the % refers to the signal ratio)
Outline: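 VDR-bla cells were plated, incubated 4 h at 37C, then given compound and 1alpha,25-dihydroxyvitamin D3 (3 nM final). After 16 h at 37C, LiveBLAzer B/G FRET substrate was added for 2 h at room temperature and fluorescence read.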

[5] = qHTS assay to identify small molecule agonists of the vitamin D receptor (VDR) signaling pathway - cell viability counter screen (AID 743224); further: series mostly up to about 63 µM; nearly all actives have a fitted effect of over 50% in size
Outline: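 Here cell health was gauged by luminescent ATP detection (CellTiter-Glo, 30 min RT) in VDR-bla cells that had been incubated with test compounds for 16 h at 37C and 5% CO2.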

[6] = qHTS assay to identify small molecule antagonists of the vitamin D receptor (VDR) signaling pathway - cell viability counter screen (AID 743225); further: nearly all actives have a fitted effect of over 50% in size
Outline: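 VDR-bla HEK 293T cells, 4 h pre-incubation at 37C, then compound plus 1-alpha,25-dihydroxyvitamin D3 (3 nM final) for 16 h. After the beta-lactamase FRET read, CellTiter-Glo was added to the same wells; luminescence after 30 min at room temperature.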

[7] = qHTS assay to identify small molecule agonists of the NFkB signaling pathway (AID 1159509; active means well fitted curve in the direction sought with a large enough effect in the signal ratio in the repeat runs, not every such curve was filed as active; the % refers to the signal ratio; further: series mostly up to about 61 µM)
Outline: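 NFkB-bla ME-180 cells with a beta-lactamase reporter under an NF-kB response element were plated overnight, treated with compounds in DMSO for 5 hr at 37 C, then loaded with FRET substrate for 1.5 hr at room temperature.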

[8] = qHTS assay to identify small molecule agonists of the NFkB signaling pathway - cell viability counter screen (AID 1159515; calls by dose curve; further: series mostly up to about 61 µM; nearly all actives have a fitted effect of over 55% in size)
Outline: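 5 hr compound treatment of NFkB-bla ME-180 cells (2,000/well, seeded overnight beforehand), followed by reporter substrate for 1.5 hr. CellTiter-Glo added afterward; luminescence after 30 min RT.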

[9] = qHTS assay to identify small molecule agonists of the endoplasmic reticulum stress response signaling pathway (AID 1159516; active means well fitted activation curve with a large enough effect in the signal ratio in the repeat runs, not every such curve was filed as active; the % refers to the signal ratio)
Outline: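 Reporter HeLa cells (ESRE-beta-lactamase) underwent 5 hr compound incubation at 37 C and 5% CO2 in quantitative HTS format. Detection followed 2 hr of FRET substrate loading at room temperature.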

[10] = qHTS assay to identify small molecule agonists of the endoplasmic reticulum stress response signaling pathway - cell viability counter screen (AID 1159517; calls by dose curve)
Outline: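 Counter-screen wells were identical to the reporter wells. Cells were plated at 1,500 per well and dosed for 5 hr, then read for luminescence 30 min after CellTiter-Glo addition.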

[11] = qHTS assay to identify small molecule antagonists of the retinoid-related orphan receptor gamma (ROR-gamma) signaling pathway - cell viability counter screen (AID 1159520); further: nearly all actives have a fitted effect of over 50% in size
Outline: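 Tet-on ROR gamma CHO cells were given compounds for 2 hr, then doxycycline hyclate at 1 uM final, and incubated 16 hr at 37 C. Viability was measured as ATP content by CellTiter-Glo luminescence.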

[12] = biological target: Nuclear receptor ROR-gamma (Homo sapiens) (UniProt P51449); assay: qHTS assay to identify small molecule antagonists of the retinoid-related orphan receptor gamma (ROR-gamma) signaling pathway (AID 1159521)
Outline: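 Tet-on RORγ CHO cells carrying a ROR response element–luciferase reporter were pretreated with compounds for 2 h, then induced with 1 uM (final) doxycycline hyclate for 16 h at 37 C. Antagonism was read as decreased ONE-Glo luminescence.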

[13] = qHTS assay to identify small molecule agonists of the AP-1 signaling pathway - cell viability counter screen (AID 1159525; calls by dose curve; further: nearly all actives have a fitted effect of over 55% in size)
Outline: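 AP-1-bla ME-180 cells in Opti-MEM with 0.5% dialyzed FBS, compound exposure 5 h at 37 C in 15-point titration. Viability read in the same wells as ATP content by CellTiter-Glo luminescence, normalised to tetra-n-octylammonium bromide and DMSO controls.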

[14] = qHTS assay to identify small molecule agonists of the AP-1 signaling pathway (AID 1159526; calls by dose curve)
[15] = qHTS assay to identify small molecule agonists of the RXR signaling pathway - cell viability counter screen (AID 1159529)
Outline: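 RXR-alpha-UAS-bla HEK 293T cells in medium with 2% charcoal-stripped FBS were preincubated 5 hr, then exposed to compounds for 16 hr at 37 C. Viability was read as CellTiter-Glo luminescence after 30 min at room temperature.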

[16] = qHTS assay to identify small molecule agonists of the farnesoid-X-receptor (FXR) signaling pathway - cell viability counter screen (AID 743218); further: nearly all actives have a fitted effect of over 45% in size
Outline: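 After 16 h at 37 C with test compounds, FXR-bla HEK 293T cells were given LiveBLAzer B/G substrate for 2 h at RT and then CellTiter-Glo; luminescence was taken after 30 min.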

[17] = biological target: Peroxisome proliferator-activated receptor delta (Homo sapiens) (UniProt Q03181); assay: qHTS assay to identify small molecule antagonists of the peroxisome proliferator-activated receptor delta (PPARd) signaling pathway (AID 743215; active means well fitted inhibition curve with a large enough effect in the signal ratio in the repeat runs, not every such curve was filed as active; the % refers to the signal ratio; further: series mostly up to about 62 µM)
Chain of Peroxisome proliferator-activated receptor delta (Homo sapiens) (Q03181 whole entry, looked up): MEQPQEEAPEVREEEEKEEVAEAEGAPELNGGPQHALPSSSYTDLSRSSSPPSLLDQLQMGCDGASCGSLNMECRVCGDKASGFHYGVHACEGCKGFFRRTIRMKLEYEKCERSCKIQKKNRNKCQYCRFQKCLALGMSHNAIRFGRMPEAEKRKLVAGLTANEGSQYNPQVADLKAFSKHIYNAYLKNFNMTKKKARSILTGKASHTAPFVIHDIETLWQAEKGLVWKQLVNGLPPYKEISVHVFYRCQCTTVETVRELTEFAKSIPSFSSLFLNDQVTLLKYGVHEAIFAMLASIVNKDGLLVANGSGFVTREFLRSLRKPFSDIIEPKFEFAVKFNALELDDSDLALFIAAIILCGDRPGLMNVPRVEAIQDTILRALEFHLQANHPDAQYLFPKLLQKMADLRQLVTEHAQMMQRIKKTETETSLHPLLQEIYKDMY
Outline: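 With L165041 present at 300 nM final, compounds were incubated 17 h at 37 C on PPARd UAS-bla HEK293H cells. A FRET-based beta-lactamase substrate was then applied for 2 h at room temperature and fluorescence intensity recorded.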

[18] = biological target: Bile acid receptor (Homo sapiens) (UniProt Q96RI1); assay: qHTS assay to identify small molecule antagonists of the farnesoid-X-receptor (FXR) signaling pathway (AID 743217; active means well fitted inhibition curve with a large enough effect in the signal ratio in the repeat runs, not every such curve was filed as active; the % refers to the signal ratio)
Chain of Bile acid receptor (Homo sapiens) (Q96RI1 whole entry, looked up): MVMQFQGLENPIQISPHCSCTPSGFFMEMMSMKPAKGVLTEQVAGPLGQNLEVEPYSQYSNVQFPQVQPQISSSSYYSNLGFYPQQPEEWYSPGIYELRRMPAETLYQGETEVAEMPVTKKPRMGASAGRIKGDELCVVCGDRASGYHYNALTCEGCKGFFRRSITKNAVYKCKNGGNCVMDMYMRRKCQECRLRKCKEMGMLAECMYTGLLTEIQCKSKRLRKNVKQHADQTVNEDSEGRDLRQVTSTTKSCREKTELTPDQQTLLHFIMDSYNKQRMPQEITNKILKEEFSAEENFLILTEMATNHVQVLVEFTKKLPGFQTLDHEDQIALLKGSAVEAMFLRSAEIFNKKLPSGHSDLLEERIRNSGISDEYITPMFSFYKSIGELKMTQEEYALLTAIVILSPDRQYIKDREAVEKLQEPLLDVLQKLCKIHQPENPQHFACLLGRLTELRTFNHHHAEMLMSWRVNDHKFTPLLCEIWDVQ
Outline: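 In this cell-based antagonist screen, inhibition of CDCA-driven (50 uM final) UAS-beta-lactamase expression in HEK 293T cells was measured by FRET fluorescence following 16 h compound exposure at 37 °C.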

[19] = biological target: Bile acid receptor (Homo sapiens) (UniProt Q96RI1); assay: qHTS assay to identify small molecule agonists of the farnesoid-X-receptor (FXR) signaling pathway (AID 743220; active means well fitted activation curve with a large enough effect in the signal ratio in the repeat runs, not every such curve was filed as active; the % refers to the signal ratio)
Outline: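 Beta-lactamase reporter under UAS control in GeneBLAzer FXR HEK 293T cells (5000/well) measured with LiveBLAzer FRET substrate after 2 h at room temperature. Compound exposure lasted 16 h at 37C.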

Measured: Potency

Cc1ccc2c(Cl)cc(Cl)c(O)c2n1
not listed: [16] | [17] | [18] | [19]
inactive: all other assays above

CC(CCl)OC(C)CCl (stereo not given)
not listed: [3] | [4] | [17] | [18] | [19]
inactive: all other assays above

CC[C@H](NC(C)C)[C@H](O)c1ccc(O)c2[nH]c(=O)ccc12
not listed: [3] | [18] | [19]
inactive: all other assays above

O=C(OCCN1CCOCC1)c1cccnc1Nc1cccc(C(F)(F)F)c1
not listed: [4] | [6] | [17] | [18] | [19]
inactive: all other assays above

O=C(O)c1cccnc1Nc1cccc(C(F)(F)F)c1
not listed: [1] | [2] | [4] | [17]
inactive: all other assays above

CCCOC(C)=O
not listed: [1] | [3] | [4] | [5] | [18] | [19]
inactive: all other assays above

O=C1OC(=O)C2CC=CCC12 (stereo not given)
not listed: [2] | [5] | [6] | [16] | [18] | [19]
inactive: all other assays above

O=C(O)CCc1nc2ccccc2[nH]1
not listed: [3] | [4] | [5] | [18] | [19]
inactive: all other assays above

CC(C)(C(=O)O)c1ccc(C(O)CCCN2CCC(C(O)(c3ccccc3)c3ccccc3)CC2)cc1 (stereo not given)
not listed: [4] | [17] | [18] | [19]
inactive: all other assays above

O=C(Cl)c1cc(Cl)cc(Cl)c1
not listed: [4] | [6] | [17] | [18] | [19]
inactive: all other assays above

O=C(O)c1cc(C(=O)O)c(C(=O)O)cc1C(=O)O
not listed: [1] | [16] | [17]
inactive: all other assays above

COc1cc(C)c(Cc2cnc(N)nc2N)cc1OC
not listed: [3] | [4] | [18] | [19]
inactive: all other assays above

O=C(Nc1ccc2c(c1)Cc1ccccc1-2)C(F)(F)F
not listed: [3] | [17]
inactive: all other assays above

CCOCCn1c(N2CCCN(C)CC2)nc2ccccc21
not listed: [16] | [18] | [19]
inactive: all other assays above

Cc1c(Cl)cccc1Nc1ccccc1C(=O)O
not listed: [2] | [3] | [4] | [6] | [17]
inactive: all other assays above

Nc1ccccc1Nc1ccccc1
not listed: [3] | [4] | [17] | [18] | [19]
inactive: all other assays above

Nc1ccc(-c2ccc(F)cc2)cc1
not listed: [2] | [3] | [4] | [16] | [17]
inactive: all other assays above

O=C(O)CNc1ccccc1
not listed: [1] | [17] | [18]
inactive: all other assays above

O=C(O)c1ccccc1[N+](=O)[O-]
not listed: [2] | [6] | [16] | [18]
inactive: all other assays above
